Values without a mark were called inactive. Results filed as inconclusive are left out. The source made the active and inactive calls. Unless noted, calls come from the whole dose curve; as a rule, active = well fitted curve in the direction sought with a large enough effect in the repeat runs; inconclusive = weak or mixed curves; inactive = no such curve, though single readings can be large; an effect the other way counts as inactive or inconclusive.

For test [1], the target named is Progesterone receptor (Homo sapiens) (UniProt P06401). The test is described as follows: qHTS assay to identify small molecule agonists of the progesterone receptor (PR) signaling pathway (AID 1346784; calls by dose curve; note: % is set by controls: 0 for no effect and ±100 for the full control effect; nearly all actives have a fitted effect of over 30% in size). The essentials: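 Seed PR-UAS-bla HEK 293T cells (2% charcoal-stripped FBS), incubate 6 hr at 37C; add compounds in DMSO, 16 hr at 37C; add LiveBLAzer B/G substrate, 2 hr RT; read fluorescence intensity.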
Progesterone receptor (Homo sapiens), sequence (P06401 whole entry, looked up): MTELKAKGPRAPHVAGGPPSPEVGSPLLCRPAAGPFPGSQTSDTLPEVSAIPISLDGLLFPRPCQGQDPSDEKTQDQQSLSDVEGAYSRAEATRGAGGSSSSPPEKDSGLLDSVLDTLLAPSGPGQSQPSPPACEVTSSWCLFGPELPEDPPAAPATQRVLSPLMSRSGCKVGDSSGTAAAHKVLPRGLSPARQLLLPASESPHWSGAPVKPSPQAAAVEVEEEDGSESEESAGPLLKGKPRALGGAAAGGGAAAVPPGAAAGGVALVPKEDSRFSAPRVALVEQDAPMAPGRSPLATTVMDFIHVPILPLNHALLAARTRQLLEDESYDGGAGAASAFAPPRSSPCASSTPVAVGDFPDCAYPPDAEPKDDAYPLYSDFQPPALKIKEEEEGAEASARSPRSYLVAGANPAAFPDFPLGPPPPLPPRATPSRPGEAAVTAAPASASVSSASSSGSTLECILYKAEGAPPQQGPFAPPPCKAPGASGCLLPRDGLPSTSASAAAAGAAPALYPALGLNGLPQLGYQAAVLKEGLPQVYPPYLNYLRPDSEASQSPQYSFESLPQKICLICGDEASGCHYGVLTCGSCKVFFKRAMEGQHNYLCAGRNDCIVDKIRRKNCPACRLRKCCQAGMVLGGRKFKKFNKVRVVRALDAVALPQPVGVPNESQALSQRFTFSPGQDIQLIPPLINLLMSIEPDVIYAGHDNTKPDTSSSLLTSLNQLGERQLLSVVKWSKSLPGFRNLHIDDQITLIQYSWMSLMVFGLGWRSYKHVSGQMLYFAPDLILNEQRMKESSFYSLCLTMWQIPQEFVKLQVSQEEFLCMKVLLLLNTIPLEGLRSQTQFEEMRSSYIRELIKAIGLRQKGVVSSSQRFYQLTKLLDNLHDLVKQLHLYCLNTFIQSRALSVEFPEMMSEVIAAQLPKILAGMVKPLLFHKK
A general note: Quantitative high-throughput screening tests each substance at several concentrations.

A short description of test [2]: qHTS assay to identify small molecule antagonists of the TGF-beta/Smad signaling pathway - cell viability counter screen (AID 1346824). Note: % is set by controls: 0 for no effect and ±100 for the full control effect; nearly all actives have a fitted effect of over 50% in size. A digest of the protocol:
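SBE-bla HEK 293T cells were plated overnight at 37 C, then given compounds in DMSO plus TGF-beta1 (added as 0.25 ng/mL solution) for 5 hr. After the bla read, CellTiter-Glo was added to the same wells and luminescence read after 30 min at room temperature.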

Test [3] is described as follows: qHTS assay to identify small molecule agonists of the TGF-beta/Smad signaling pathway - cell viability counter screen (AID 1346829). Note: top concentration of the series differs between compounds; % is set by controls: 0 for no effect and ±100 for the full control effect; nearly all actives have a fitted effect of over 45% in size. The essentials: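 In parallel with the Smad reporter read, viability of HEK 293T cells stably carrying SBE-bla is quantified by ATP luminescence following 5 hr compound treatment.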
Test [4] in a line: qHTS assay to identify small molecule agonists of the TGF-beta/Smad signaling pathway (AID 1346859; active = well fitted activation curve with a large enough effect in the signal ratio in the repeat runs, not every such curve was filed as active; the % refers to the signal ratio; note: series mostly up to about 77 µM; % is set by controls: 0 for no effect and ±100 for the full control effect). The essentials: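 Beta-lactamase reporter activity downstream of Smad binding elements was measured in stably transfected HEK 293T cells; compounds were incubated for 5 hr, substrate for 2 hr at room temperature.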
In test [5] the target is Thyrotropin-releasing hormone receptor (Homo sapiens) (UniProt P34981). The test is described as follows: qHTS assay to identify small molecule antagonists of the thyrotropin-releasing hormone receptor (TRHR) signaling pathway (AID 1346877; active = well fitted inhibition curve with a large enough effect in the repeat runs, not every such curve was filed as active; note: series mostly up to about 51 µM; % is set by controls: 0 for no effect and ±100 for the full control effect). A digest of the protocol:
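TRHR-expressing HEK293 cells loaded with calcium dye for 2 h at 37 C; compounds pre-incubated 5 min at room temperature before TRH challenge at 1 nM final. Intracellular calcium fluorescence read kinetically for 3 min; 15 concentrations in triplicate.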

The target is the same in test [6]. Briefly: qHTS assay to identify small molecule agonists of the thyrotropin-releasing hormone receptor (TRHR) signaling pathway (AID 1346891; calls by dose curve; note: series mostly up to about 58 µM; % is set by controls: 0 for no effect and ±100 for the full control effect). The essentials:
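Overnight-plated (18 h, 37 °C, 5% CO2) TRHR-Hek293 cells; 2 h calcium dye at 37 °C; compound in DMSO; 3-min kinetic fluorescence read.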

The nature of test [7]: Human pregnane X receptor (PXR) small molecule agonists, qHTS cell viability counter screen (AID 1346977). Note: nearly all actives have a fitted effect of over 50% in size. Note: potency is the fitted concentration of half-maximal effect. The essentials: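 After a 5hr pre-incubation, PXR-Luc HepG2 cells received compounds plus positive control in DMSO and were kept 24hr at 37C. Cell viability was quantified by fluorescence from CellTiter-Fluor added for the final hour.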
Test [8] can be described thus: Caspase-3/7 induction in HepG2 cells by small molecules, qHTS assay (AID 1346978). Note: nearly all actives have a fitted effect of over 15% in size. Note: potency is the fitted concentration of half-maximal effect. A digest of the protocol:
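Wild-type HepG2 cells (2,000/well) were settled 5 h at 37 C, 5% CO2, then exposed to compounds in DMSO for 17 h. Caspase-3/7 activity was read by luminescence 30 min after adding Caspase-Glo 3/7 reagent at room temperature.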

Test [9] in a line: Caspase-3/7 induction in CHO-K1 cells by small molecules, qHTS cell viability counter screen (AID 1346979). Note: nearly all actives have a fitted effect of over 35% in size. Note: potency is the fitted concentration of half-maximal effect. A digest of the protocol:
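Multiplexed with Caspase-Glo 3/7 in CHO-K1 cells, this counter screen added CellTiter-Fluor after 16hr of compound exposure and recorded fluorescence 1hr later.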

Test [10] in a line: Caspase-3/7 induction in CHO-K1 cells by small molecules, qHTS assay (AID 1346980). Note: % is set by controls: 0 for no effect and ±100 for the full control effect; nearly all actives have a fitted effect of over 15% in size. The essentials: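 Wild-type cells were seeded at 1,500 per well and settled 5 hr at 37 C, 5% CO2, then exposed to DMSO-dissolved compounds for 17 hr. Caspase-Glo 3/7 reagent was added, and luminescence was read after 30min at room temperature.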
Test [11] in a line: Caspase-3/7 induction in HepG2 cells by small molecules, qHTS cell viability counter screen (AID 1346981). Note: nearly all actives have a fitted effect of over 30% in size. Note: potency is the fitted concentration of half-maximal effect. A digest of the protocol:
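Wild-type HepG2 cells, 2,000/well, settled 5 hr at 37 C, 5% CO2 before compound addition. Viability read by CellTiter-Fluor fluorescence, reagent added after 16 hr compound exposure, then 1 hr at 37C, in the same wells as the caspase read.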

In test [12] the target is Nuclear receptor subfamily 1 group I member 2 (Homo sapiens) (UniProt O75469). Briefly: Human pregnane X receptor (PXR) small molecule agonists, qHTS assay (AID 1346982). For activation: % is set by controls: 0 for no effect and ±100 for the full control effect. Note: nearly all actives have a fitted effect of over 35% in size. Note: potency is the fitted concentration of half-maximal effect. A digest of the protocol:
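PXR-Luc HepG2 reporter cells (CYP3A4-driven luciferase) in 5% charcoal-stripped FBS medium, plated 5 h before compound addition, then treated 24 h at 37C. Luciferase read by ONE-Glo luminescence after 30 min at room temperature.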

Test [13] has as its target Cytochrome P450 2C19 (Homo sapiens) (UniProt P33261). Briefly: Cytochrome P450 Family 2 Subfamily C Member 19 (CYP2C19) small molecule antagonists: luciferase reporter qHTS assay (AID 1671197). Note: nearly all actives have a fitted effect of over 65% in size. Note: potency is the fitted concentration of half-maximal effect. A digest of the protocol: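 Compounds were tested on CYP2C19 activity via proluciferin conversion to luciferin. The 37C, 1 h reaction followed NADPH addition; detection reagent stopped it.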

Test [14] can be described thus: qHTS assay to identify small molecule agonists of the progesterone receptor (PR) signaling pathway - cell viability counter screen (AID 1346799; calls by dose curve; note: % is set by controls: 0 for no effect and ±100 for the full control effect; nearly all actives have a fitted effect of over 45% in size). The essentials:
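Using the same plates as the PR reporter screen, HEK293T PR-UAS-bla cells received compounds for 16 hr at 37C and were then lysed with CellTiter-Glo; luminescence was read 30 min later at room temperature.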

The target in test [15] is Nuclear receptor subfamily 1 group I member 2 (Rattus norvegicus) (UniProt Q9R1A7). The test is described as follows: Rat pregnane X receptor (rPXR) activation by small molecules, qHTS assay (AID 1346983). Note: % is set by controls: 0 for no effect and ±100 for the full control effect; nearly all actives have a fitted effect of over 20% in size. Particulars: rPXR luciferase reporter cells, One-Glo luminescence, 24 h; max activation: stronger effect = higher value. A digest of the protocol:
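Cell-based rPXR luciferase reporter assay, 2,000 cells per well, rested 5hr at 37 C before compound addition in DMSO, then 24 hr at 37 C. One-Glo reagent was added and luminescence read after 30 min at room temperature.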

In test [16] the target is Cytochrome P450 2D6 (Homo sapiens) (UniProt P10635). The test is described as follows: Cytochrome P450 Family 2 Subfamily D Member 6 (CYP2D6) small molecule antagonists: luciferase reporter qHTS assay (AID 1671196). Note: series mostly up to about 120 µM; % is set by controls: 0 for no effect and ±100 for the full control effect; nearly all actives have a fitted effect of over 50% in size. The essentials:
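Cell-free P450-Glo system: CYP2D6 with proluciferin substrate was pre-incubated with compound for 10 min, then reacted with NADPH regeneration for 1 h at room temperature. Luciferin product was detected after 20 min, and data were reported as relative luminescence units.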
On the technique in general: Reporter assays use an easily measured gene product as a stand-in for the process of interest.

Test [17] deals with Progesterone receptor (Homo sapiens) (UniProt P06401). Briefly: qHTS assay to identify small molecule antagonists of the progesterone receptor (PR) signaling pathway (AID 1346795; active = well fitted inhibition curve with a large enough effect in the signal ratio in the repeat runs, not every such curve was filed as active; the % refers to the signal ratio; note: potency is the fitted concentration of half-maximal effect). A digest of the protocol:
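Screening used a GripTite HEK293T line with PR-responsive UAS-beta-lactamase. Cells were challenged with compound in the presence of 1 nM R5020 final for 16 hr at 37C; B/G FRET substrate, 2 hr room temperature, fluorescence.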

Test [18] in a line: qHTS assay to identify small molecule antagonists of the progesterone receptor (PR) signaling pathway - cell viability counter screen (AID 1346798). Note: nearly all actives have a fitted effect of over 50% in size. Note: potency is the fitted concentration of half-maximal effect. The essentials:
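Measures cytotoxicity in parallel with the PR antagonist reporter read: HEK293T PR-UAS-bla cells get compound and R5020 for 16 hr, and remaining viable cells are quantified by CellTiter-Glo luminescence.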

Thyrotropin-releasing hormone receptor (Homo sapiens), sequence (P34981 whole entry, looked up): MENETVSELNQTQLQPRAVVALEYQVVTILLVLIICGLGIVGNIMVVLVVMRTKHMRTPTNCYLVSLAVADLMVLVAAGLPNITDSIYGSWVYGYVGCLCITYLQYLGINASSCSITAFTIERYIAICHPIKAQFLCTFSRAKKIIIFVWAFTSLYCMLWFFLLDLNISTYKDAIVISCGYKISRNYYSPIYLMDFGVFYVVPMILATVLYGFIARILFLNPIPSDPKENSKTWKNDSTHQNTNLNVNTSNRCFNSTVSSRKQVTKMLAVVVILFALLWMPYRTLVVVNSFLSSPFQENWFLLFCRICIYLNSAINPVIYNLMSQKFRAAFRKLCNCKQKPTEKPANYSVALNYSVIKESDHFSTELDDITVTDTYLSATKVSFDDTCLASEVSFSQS
Cytochrome P450 2C19 (Homo sapiens), sequence (P33261 whole entry, looked up): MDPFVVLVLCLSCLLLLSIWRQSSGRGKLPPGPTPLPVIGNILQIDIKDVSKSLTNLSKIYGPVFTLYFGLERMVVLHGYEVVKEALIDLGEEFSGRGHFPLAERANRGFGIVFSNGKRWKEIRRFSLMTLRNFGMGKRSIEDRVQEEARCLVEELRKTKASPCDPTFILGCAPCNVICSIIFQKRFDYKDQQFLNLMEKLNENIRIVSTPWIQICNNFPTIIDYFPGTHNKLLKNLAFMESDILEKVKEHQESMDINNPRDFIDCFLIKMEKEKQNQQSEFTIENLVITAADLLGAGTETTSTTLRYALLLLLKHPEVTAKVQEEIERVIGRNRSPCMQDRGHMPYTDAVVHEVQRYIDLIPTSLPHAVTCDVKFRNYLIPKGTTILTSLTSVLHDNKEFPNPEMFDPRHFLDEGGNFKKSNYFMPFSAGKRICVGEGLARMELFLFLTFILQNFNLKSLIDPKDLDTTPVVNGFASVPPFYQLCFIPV
Nuclear receptor subfamily 1 group I member 2 (Homo sapiens), sequence (O75469 whole entry, looked up): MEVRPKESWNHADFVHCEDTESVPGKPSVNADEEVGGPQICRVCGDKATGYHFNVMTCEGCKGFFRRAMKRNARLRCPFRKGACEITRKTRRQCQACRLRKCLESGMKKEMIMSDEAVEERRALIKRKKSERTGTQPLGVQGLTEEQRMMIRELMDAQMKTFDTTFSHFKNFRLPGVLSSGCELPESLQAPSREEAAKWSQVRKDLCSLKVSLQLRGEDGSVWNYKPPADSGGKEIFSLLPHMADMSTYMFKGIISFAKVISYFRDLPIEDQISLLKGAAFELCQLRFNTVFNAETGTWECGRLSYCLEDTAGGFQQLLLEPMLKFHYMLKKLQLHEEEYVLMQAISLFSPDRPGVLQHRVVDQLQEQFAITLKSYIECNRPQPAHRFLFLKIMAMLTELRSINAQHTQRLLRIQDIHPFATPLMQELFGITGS
Cytochrome P450 2D6 (Homo sapiens), sequence (P10635 whole entry, looked up): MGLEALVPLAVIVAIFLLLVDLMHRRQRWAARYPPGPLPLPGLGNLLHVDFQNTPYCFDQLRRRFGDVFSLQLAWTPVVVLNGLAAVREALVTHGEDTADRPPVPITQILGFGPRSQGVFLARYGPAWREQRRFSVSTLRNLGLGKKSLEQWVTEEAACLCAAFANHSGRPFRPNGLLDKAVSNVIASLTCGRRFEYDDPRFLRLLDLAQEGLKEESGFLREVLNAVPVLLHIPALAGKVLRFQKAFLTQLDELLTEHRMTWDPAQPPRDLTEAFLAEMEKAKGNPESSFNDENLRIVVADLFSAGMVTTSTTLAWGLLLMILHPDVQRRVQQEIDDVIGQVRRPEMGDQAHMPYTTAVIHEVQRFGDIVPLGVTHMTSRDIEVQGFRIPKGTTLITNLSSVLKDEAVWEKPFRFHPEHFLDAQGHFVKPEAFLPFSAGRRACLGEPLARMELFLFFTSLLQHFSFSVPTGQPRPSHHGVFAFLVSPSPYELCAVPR
Nuclear receptor subfamily 1 group I member 2 (Rattus norvegicus), sequence (Q9R1A7 whole entry, looked up): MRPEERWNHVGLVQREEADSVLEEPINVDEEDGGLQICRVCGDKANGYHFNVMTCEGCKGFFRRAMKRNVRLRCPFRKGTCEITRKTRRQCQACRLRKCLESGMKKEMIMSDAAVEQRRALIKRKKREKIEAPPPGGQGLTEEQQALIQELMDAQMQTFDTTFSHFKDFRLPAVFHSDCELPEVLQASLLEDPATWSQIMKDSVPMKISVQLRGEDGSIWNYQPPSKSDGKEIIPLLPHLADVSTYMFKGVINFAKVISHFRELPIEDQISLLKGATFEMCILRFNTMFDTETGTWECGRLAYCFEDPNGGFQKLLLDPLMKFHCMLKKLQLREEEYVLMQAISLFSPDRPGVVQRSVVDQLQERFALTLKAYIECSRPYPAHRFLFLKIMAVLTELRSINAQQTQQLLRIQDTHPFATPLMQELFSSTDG

As to `C=CCCCCCCC=C`, the call in test [1] was inactive. In addition, the Potency result in [2], in [3], in test [4], in [5], in test [6] and in test [7] was “inactive” in each case. The Potency entry in test [8], in test [9], in test [10] and in test [11] was “inactive” each time.

As for `O=C(O)Cc1ccc(OCCNC[C@H](O)c2ccccc2)cc1`, in test [1], the result was inactive. Besides, the Potency entry in test [2], in test [3], in test [4], in test [7], in test [8] and in [9] was “inactive” each time. Further, the Potency entry in test [11], in test [12] and in test [13] was “inactive” in each case.

Consider `COc1cc(C(=O)NS(=O)(=O)c2ccccc2C)ccc1Cc1cn(C)c2ccc(NC(=O)OC3CCCC3)cc12`, for which the molecule was called inactive in [1]. The Potency result in test [14], in test [2], in [3], in [4], in test [5] and in test [6] was “inactive” throughout. Besides, the Potency entry in test [7], in test [8], in test [9], in test [10], in test [11] and in test [16] was “inactive” throughout. The Potency entry in test [13] is “inactive”. Also, in test [15], the max activation is -0.0293%.

For the molecule `CNC(=S)NN`, the Potency was 8.63 µM (active) in test [17]; 13.7 µM (active) in [18]; 12.2 µM (active) in test [7]; 61.1 µM (active) in [8]; 19.3 µM (active) in [9]. In addition, the Potency result in test [2], in test [3] and in test [4] was “inactive” throughout.

For `CCCCNc1c(C(=O)OCC)c(C)nc2c1cnn2CC`, the Potency in test [17] was 26.6 µM (active); in test [12], 29.8 µM (active). The Potency result in test [18], in test [2], in [3], in test [4], in [7] and in test [8] was “inactive” in each case. For the same molecule, the Potency result in test [10], in test [11] and in test [16] was “inactive” in each case.

`CCCCCCC(C)Nc1ccc(Nc2ccccc2)cc1` (stereo not drawn): the Potency in [17] is 48.6 µM (active); in [12], 21.7 µM (active); in test [13], 5.03 µM (active). In addition, the Potency entry in test [3], in test [4], in test [5], in test [6], in [8] and in [10] was “inactive” each time.

On to `Cc1cc2c(C(C)C)c(O)c(O)c(C=O)c2c(O)c1-c1c(C)cc2c(C(C)C)c(O)c(O)c(C=O)c2c1O`, for which the Potency was 13.3 µM (active) in [17], 18.8 µM (active) in test [7], 13.3 µM (active) in [9] and 26.6 µM (active) in [11]. The Potency result in [4], in test [5], in [6], in [12] and in [16] was “inactive” each time.

For the origin of these results see PubChem BioAssay (Tox21).
